Drawing on PubChem BioAssay (Tox21), this text covers Potency and outcome for 13 compounds.

Results filed as inconclusive are left out. The source made the active and inactive calls. Unless noted, the call rests on the fitted dose curve; in most records, active means well fitted curve in the direction sought with a large enough effect in the repeat runs; inconclusive means weak or mixed curves; inactive means no such curve, though single readings can be large; an effect the other way counts as inactive or inconclusive.

In test [1] the target is Aryl hydrocarbon receptor (Homo sapiens) (UniProt P35869). Put plainly: qHTS assay to identify small molecule that activate the aryl hydrocarbon receptor (AhR) signaling pathway (AID 743085). Further: nearly all actives have a fitted effect of over 15% in size. Further: potency means the concentration at half of the fitted maximal effect.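 On activation: HG2L7.5c1 human HepG2 liver cells with stably integrated DRE-driven firefly reporter; series mostly up to about 70 µM.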 In outline: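 Stably transfected human liver carcinoma cells (HG2L7.5c1; 20 DRE-firefly luciferase) were incubated 5 h, dosed, and kept 24 h at 37C. Agonism was scored from increased luciferase luminescence.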
Sequence of Aryl hydrocarbon receptor (Homo sapiens) (P35869 whole entry, looked up): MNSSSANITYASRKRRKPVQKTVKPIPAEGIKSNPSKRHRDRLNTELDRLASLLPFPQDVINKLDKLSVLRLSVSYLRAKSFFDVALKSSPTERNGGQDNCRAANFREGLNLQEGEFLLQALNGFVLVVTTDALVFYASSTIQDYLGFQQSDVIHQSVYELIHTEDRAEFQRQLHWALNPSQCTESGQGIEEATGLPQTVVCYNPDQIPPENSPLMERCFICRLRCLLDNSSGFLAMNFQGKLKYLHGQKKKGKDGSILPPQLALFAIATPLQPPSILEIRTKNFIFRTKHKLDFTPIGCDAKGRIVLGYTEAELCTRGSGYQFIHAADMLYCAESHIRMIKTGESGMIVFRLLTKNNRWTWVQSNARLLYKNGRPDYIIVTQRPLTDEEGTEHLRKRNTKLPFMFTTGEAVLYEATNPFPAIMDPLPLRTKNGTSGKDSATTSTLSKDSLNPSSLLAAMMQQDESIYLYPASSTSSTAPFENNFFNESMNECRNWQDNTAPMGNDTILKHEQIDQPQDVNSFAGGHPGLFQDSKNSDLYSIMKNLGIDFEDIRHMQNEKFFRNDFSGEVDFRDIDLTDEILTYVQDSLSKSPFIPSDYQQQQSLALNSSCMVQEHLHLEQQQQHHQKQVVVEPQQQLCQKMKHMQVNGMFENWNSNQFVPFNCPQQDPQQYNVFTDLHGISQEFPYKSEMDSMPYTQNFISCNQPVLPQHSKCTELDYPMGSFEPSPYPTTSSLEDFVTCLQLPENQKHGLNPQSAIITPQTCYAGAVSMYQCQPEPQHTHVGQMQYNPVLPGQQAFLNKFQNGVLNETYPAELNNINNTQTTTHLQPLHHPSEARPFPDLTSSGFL
A general note: Quantitative high-throughput screening tests each substance at several concentrations.

Test [2] is described as follows: qHTS assay to identify small molecule that activate the aryl hydrocarbon receptor (AhR) signaling pathway - cell viability counter screen (AID 743086). Further: series mostly up to about 70 µM; nearly all actives have a fitted effect of over 45% in size. A digest of the protocol: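 Cytotoxicity counter screen: CellTiter-Fluor signal (30 min, 37 C) in 4000 HepG2 cells/well carrying the DRE-luciferase reporter, following 24 h compound exposure at 37 C.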
For test [3], the target named is Peroxisome proliferator-activated receptor gamma (Homo sapiens) (UniProt P37231). Nature of the test: qHTS assay to identify small molecule agonists of the peroxisome proliferator-activated receptor gamma (PPARg) signaling pathway (AID 743094; active means well fitted activation curve with a large enough effect in the signal ratio in the repeat runs, not every such curve was filed as active; the % refers to the signal ratio). A digest of the protocol: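 Fluorescence-based beta-lactamase readout in HEK293H PPARg UAS-bla cells after 17 h compound exposure (37C) and 1 h B/G FRET substrate incubation at room temperature.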
Sequence of Peroxisome proliferator-activated receptor gamma (Homo sapiens) (P37231 whole entry, looked up): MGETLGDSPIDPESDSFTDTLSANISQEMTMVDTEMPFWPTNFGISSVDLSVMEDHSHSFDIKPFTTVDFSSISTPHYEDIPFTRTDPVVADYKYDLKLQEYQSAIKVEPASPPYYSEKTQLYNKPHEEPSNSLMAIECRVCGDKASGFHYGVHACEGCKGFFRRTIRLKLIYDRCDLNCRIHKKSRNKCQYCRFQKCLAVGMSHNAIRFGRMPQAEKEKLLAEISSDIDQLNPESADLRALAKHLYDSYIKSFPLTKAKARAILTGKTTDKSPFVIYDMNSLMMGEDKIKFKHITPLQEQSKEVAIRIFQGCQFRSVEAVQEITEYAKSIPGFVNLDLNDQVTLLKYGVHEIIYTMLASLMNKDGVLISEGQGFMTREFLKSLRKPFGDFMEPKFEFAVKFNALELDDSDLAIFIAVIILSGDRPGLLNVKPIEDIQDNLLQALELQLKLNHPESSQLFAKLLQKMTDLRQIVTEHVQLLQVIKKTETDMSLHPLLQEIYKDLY

Test [4] has the same target. Nature of the test: qHTS assay to identify small molecule antagonists of the peroxisome proliferator-activated receptor gamma (PPARg) signaling pathway (AID 743191; calls by dose curve; further: series mostly up to about 63 µM; nearly all actives have a fitted effect of over 30% in size). A digest of the protocol:
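Beta-lactamase reporter under UAS control in HEK293H PPARg-bla cells; compound treatment 17 h at 37C. Read-out: fluorescence intensity after 1 h room-temperature incubation with LiveBLAzer B/G FRET substrate.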

Test [5] in a line: qHTS assay for small molecule agonists of the antioxidant response element (ARE) signaling pathway (AID 743202; active means well fitted activation curve with a large enough effect in the signal ratio in the repeat runs, not every such curve was filed as active; the % refers to the signal ratio). In outline:
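After 16 hours of compound treatment at 37 C, HepG2 cells with a stably integrated ARE-driven beta-lactamase reporter were loaded 2 hours at room temperature with LiveBLAzer B/G FRET substrate and fluorescence intensity measured.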

Test [6] can be described thus: qHTS assay for small molecule agonists of the antioxidant response element (ARE) signaling pathway - cell viability counter screen (AID 743203; calls by dose curve; further: nearly all actives have a fitted effect of over 55% in size). In outline:
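Parallel cytotoxicity read-out for the ARE-bla screen: HepG2 reporter cells, 16 hrs with compounds, then CellTiter-Glo luminescence.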

Test [7] can be described thus: qHTS assay for small molecule activators of the heat shock response signaling pathway - cell viability counter screen (AID 743209). Further: nearly all actives have a fitted effect of over 50% in size. A digest of the protocol: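 To flag cytotoxic compounds, HSE-bla HeLa cells plated at 1500 cells/well were dosed for 5 h at 37 C, followed by the reporter FRET read and then CellTiter-Glo, with luminescence recorded 30 min after reagent addition.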

A short description of test [8]: qHTS assay for small molecule activators of the heat shock response signaling pathway (AID 743210; active means well fitted activation curve with a large enough effect in the signal ratio in the repeat runs, with a control signal flat, not every such curve was filed as active; the % refers to the signal ratio; further: series mostly up to about 63 µM). In outline:
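Compound exposure lasted 5 h at 37 C in HeLa cells carrying a heat-shock-element-driven beta-lactamase reporter. Read-out: fluorescence intensity after 2.5 h room-temperature loading with LiveBLAzer B/G FRET substrate.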

Test [9] can be described thus: qHTS assay to identify small molecule agonists of the peroxisome proliferator-activated receptor delta (PPARd) signaling pathway - cell viability counter screen (AID 743211). Further: nearly all actives have a fitted effect of over 55% in size. A digest of the protocol:
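In the same wells used for beta-lactamase reporter measurement, cytotoxicity is scored by CellTiter-Glo. HEK293H PPARd-bla cells receive compound for 17 h at 37C following a 5 h settling period.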

Test [10] concerns the target Peroxisome proliferator-activated receptor delta (Homo sapiens) (UniProt Q03181). Put plainly: qHTS assay to identify small molecule agonists of the peroxisome proliferator-activated receptor delta (PPARd) signaling pathway (AID 743212; calls by dose curve;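 further: HEK293H cells with PPARd UAS beta-lactamase reporter GeneBLAzer system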). In outline:
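Beta-lactamase reporter readout: a ratiometric FRET signal from the LiveBLAzer substrate after 2 h at room temperature. Compound exposure at 37 °C in PPARδ-bla HEK293H cells driven by an upstream activator sequence.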

A short description of test [11]: qHTS assay to identify small molecule antagonists of the peroxisome proliferator-activated receptor delta (PPARd) signaling pathway - cell viability counter screen (AID 743213). Further: nearly all actives have a fitted effect of over 50% in size. A digest of the protocol: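 Cytotoxicity counter screen: CellTiter-Glo luminescence read 30 min after addition, in the same wells as the reporter assay. There, PPARd UAS-bla HEK293H cells (3000/well) were treated 17 h at 37 C with compound and 300 nM L165041.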

Test [12] addresses Peroxisome proliferator-activated receptor delta (Homo sapiens) (UniProt Q03181). Nature of the test: qHTS assay to identify small molecule antagonists of the peroxisome proliferator-activated receptor delta (PPARd) signaling pathway (AID 743215; active means well fitted inhibition curve with a large enough effect in the signal ratio in the repeat runs, not every such curve was filed as active; the % refers to the signal ratio;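 further: cells stimulated with agonist L165041 at 300 nM final during compound exposure; series mostly up to about 62 µM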). In outline: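 Screen format: qHTS, antagonist mode. HEK293H PPARd-bla cells received compound and 300 nM L165041 (final), 17 h, 37 C. Beta-lactamase detected via FRET substrate fluorescence, 2 h, room temperature.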

Test [13] can be described thus: qHTS assay to identify small molecule agonists of the farnesoid-X-receptor (FXR) signaling pathway - cell viability counter screen (AID 743218). Further: nearly all actives have a fitted effect of over 45% in size. A digest of the protocol: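 Same-well cytotoxicity check on FXR-UAS-bla HEK 293T cells: 5 h attachment, 16 h compound at 37 C, CellTiter-Glo luminescence read at room temperature after 30 min.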
Test [14] in a line: qHTS assay to identify small molecule antagonists of the farnesoid-X-receptor (FXR) signaling pathway - cell viability counter screen (AID 743221; active means well fitted cell-killing curve with a large enough effect in the repeat runs, not every such curve was filed as active; further: nearly all actives have a fitted effect of over 50% in size). A digest of the protocol:
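Here viability was scored by luminescence after CellTiter-Glo addition to wells already read for beta-lactamase. Prior treatment: compound plus CDCA (50 uM final), 16 h, 37 C, HEK 293T FXR-bla cells.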

Test [15] concerns the target Vitamin D3 receptor (Homo sapiens) (UniProt P11473). Nature of the test: qHTS assay to identify small molecule agonists of the vitamin D receptor (VDR) signaling pathway (AID 743222; calls by dose curve). A digest of the protocol: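 Using LiveBLAzer B/G FRET detection, agonism was scored in VDR-bla cells exposed overnight (16 h, 37C) to DMSO-dissolved compounds; substrate incubation was 2 h at room temperature.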

Test [16] shares this target. Put plainly: qHTS assay to identify small molecule antagonists of the vitamin D receptor (VDR) signaling pathway (AID 743223; active means well fitted inhibition curve with a large enough effect in the signal ratio in the repeat runs, not every such curve was filed as active; the % refers to the signal ratio). In outline: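 Inhibition of agonist-driven VDR signalling is scored in VDR-bla cells: 3 nM final 1alpha,25-dihydroxyvitamin D3 plus compound, 16 h at 37C, then beta-lactamase detection by FRET substrate fluorescence after 2 h.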
Test [17] can be described thus: qHTS assay to identify small molecule agonists of the vitamin D receptor (VDR) signaling pathway - cell viability counter screen (AID 743224). Further: series mostly up to about 63 µM; nearly all actives have a fitted effect of over 50% in size. A digest of the protocol:
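Counter screen for cytotoxicity: VDR-bla cells at 2,000 cells/well, 16 h compound exposure, then CellTiter-Glo luminescence after the beta-lactamase measurement.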

The target of test [18] is Bile acid receptor (Homo sapiens) (UniProt Q96RI1). Put plainly: qHTS assay to identify small molecule antagonists of the farnesoid-X-receptor (FXR) signaling pathway (AID 743217; active means well fitted inhibition curve with a large enough effect in the signal ratio in the repeat runs, not every such curve was filed as active; the % refers to the signal ratio). In outline: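 Quantitative HTS, beta-lactamase reporter format: FXR-UAS-bla HEK 293T cells co-treated 16 h at 37 °C with compounds and 50 uM final chenodeoxycholic acid, then read by B/G FRET fluorescence.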
Sequence of Bile acid receptor (Homo sapiens) (Q96RI1 whole entry, looked up): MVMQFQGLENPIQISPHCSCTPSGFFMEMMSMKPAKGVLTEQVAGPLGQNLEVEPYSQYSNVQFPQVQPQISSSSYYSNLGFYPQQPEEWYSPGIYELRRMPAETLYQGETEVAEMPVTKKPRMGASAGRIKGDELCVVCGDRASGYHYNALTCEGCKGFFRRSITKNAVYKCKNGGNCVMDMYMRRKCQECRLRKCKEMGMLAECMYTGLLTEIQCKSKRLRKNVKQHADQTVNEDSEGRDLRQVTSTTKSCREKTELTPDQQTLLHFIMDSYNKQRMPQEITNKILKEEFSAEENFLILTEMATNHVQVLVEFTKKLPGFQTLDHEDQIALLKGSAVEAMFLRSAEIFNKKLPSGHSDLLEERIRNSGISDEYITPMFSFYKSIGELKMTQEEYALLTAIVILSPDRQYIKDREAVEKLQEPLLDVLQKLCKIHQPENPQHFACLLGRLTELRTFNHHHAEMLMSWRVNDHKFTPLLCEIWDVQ

Test [19] shares this target. Put plainly: qHTS assay to identify small molecule agonists of the farnesoid-X-receptor (FXR) signaling pathway (AID 743220; active means well fitted activation curve with a large enough effect in the signal ratio in the repeat runs, not every such curve was filed as active; the % refers to the signal ratio). A digest of the protocol:
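FXR-UAS-bla HEK 293T cells carrying a UAS-driven beta-lactamase reporter were plated for 5 h at 37C/5% CO2, then exposed to DMSO-dissolved Tox21 10K compounds for 16 h at 37C. A LiveBLAzer B/G FRET substrate was loaded for 2 h at room temperature before fluorescence reading.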

The nature of test [20]: qHTS assay to identify small molecule antagonists of the peroxisome proliferator-activated receptor gamma (PPARg) signaling pathway - cell viability counter screen (AID 743194). Further: nearly all actives have a fitted effect of over 55% in size. A digest of the protocol: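 Viability was measured as CellTiter-Glo luminescence in GeneBLAzer PPARg UAS-bla HEK293H cells. These cells had been exposed 17 h at 37 C to compounds together with rosiglitazone at 50 nM final, with the beta-lactamase readout taken in the same wells.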

Sequence of Vitamin D3 receptor (Homo sapiens) (P11473 whole entry, looked up): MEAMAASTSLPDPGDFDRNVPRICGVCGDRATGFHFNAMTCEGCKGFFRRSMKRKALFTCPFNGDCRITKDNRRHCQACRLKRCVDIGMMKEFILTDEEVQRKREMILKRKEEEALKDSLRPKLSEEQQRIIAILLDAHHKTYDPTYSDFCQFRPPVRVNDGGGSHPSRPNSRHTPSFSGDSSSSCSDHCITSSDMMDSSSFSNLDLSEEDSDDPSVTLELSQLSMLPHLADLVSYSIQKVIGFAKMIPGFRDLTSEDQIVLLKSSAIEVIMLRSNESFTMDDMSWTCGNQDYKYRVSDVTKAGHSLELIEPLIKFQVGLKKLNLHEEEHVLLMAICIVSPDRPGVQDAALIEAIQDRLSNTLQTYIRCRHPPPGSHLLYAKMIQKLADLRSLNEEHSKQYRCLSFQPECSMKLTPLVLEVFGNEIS
Sequence of Peroxisome proliferator-activated receptor delta (Homo sapiens) (Q03181 whole entry, looked up): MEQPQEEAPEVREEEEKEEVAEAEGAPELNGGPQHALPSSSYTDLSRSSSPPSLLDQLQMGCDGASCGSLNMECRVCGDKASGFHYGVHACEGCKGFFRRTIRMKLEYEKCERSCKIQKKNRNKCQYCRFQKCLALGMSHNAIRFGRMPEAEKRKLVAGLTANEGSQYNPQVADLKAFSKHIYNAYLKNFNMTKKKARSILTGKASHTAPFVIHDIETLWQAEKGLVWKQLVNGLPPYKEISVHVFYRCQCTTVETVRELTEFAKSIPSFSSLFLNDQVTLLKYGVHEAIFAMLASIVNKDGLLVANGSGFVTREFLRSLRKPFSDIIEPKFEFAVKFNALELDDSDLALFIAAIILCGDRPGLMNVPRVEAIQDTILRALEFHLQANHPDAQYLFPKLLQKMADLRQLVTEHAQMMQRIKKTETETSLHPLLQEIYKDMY

As to `COC(=O)c1cc(Cl)cc(Cl)c1`, the Potency result in test [1], in test [2], in [3], in [5] and in test [7] was “inactive” each time. Moreover, the result in [4], in [6], in [8], in test [9], in test [10] and in [11] was inactive. Also, the outcome in test [12], in test [13], in [14], in test [15], in test [16] and in test [17] was inactive.

As to `CC(=O)c1cc(C)oc1C`, the Potency result in test [1], in [2], in test [3] and in [7] was “inactive” each time. Also, the compound was classed as inactive in [4], in test [6], in [8], in test [9], in test [10] and in test [12]. Also, the call in [13], in test [14], in test [15], in [16] and in [17] was inactive.

With `COC(=O)c1cccc(Cl)c1`, the Potency entry in test [1], in test [2], in test [3], in test [5] and in [7] was “inactive” throughout. Further, the call in test [4], in test [6], in test [8], in test [10], in [11] and in [12] was inactive. Further, the outcome in [18], in [19], in test [15], in test [16] and in [17] was inactive.

Regarding `COc1ccc2c(c1)c1c3n2CCN(C)C3=NCC1`, the Potency in test [1] is 13.3 µM (active). Also, the Potency result in test [2], in [3], in test [5] and in test [7] was “inactive” in each case. Further, the result in test [4], in test [6], in test [8], in [9], in test [10] and in test [13] was inactive. Moreover, the result in [14], in [15], in test [16] and in test [17] was inactive.

Regarding `CC1(C)Oc2ccc(C#N)cc2[C@@H](N2CCCC2=O)[C@@H]1O`, the Potency entry in test [1], in [2], in test [3] and in [5] was “inactive” throughout. In addition, the compound was called inactive in [4], in test [6], in [8], in [9], in test [11] and in [18]. Besides, the outcome in test [13], in [19], in test [14] and in [17] was inactive.

`COC(=O)CCCCC(=O)O`: the Potency result in test [1], in test [2], in [3], in test [5] and in [7] was “inactive” in each case. In addition, the call in test [4], in test [6], in test [8], in test [9], in test [10] and in test [12] was inactive. Besides, the result in [14] was inactive.

As for `CN(C)CCCO[C@@H]1[C@H]2OC(C)(C)O[C@H]2O[C@@H]1C(O)CO` (some centres not stated), the Potency entry in [1], in [2], in test [3], in test [5] and in [7] was “inactive” each time. Also, the compound was called inactive in test [4], in test [6], in test [8], in test [9], in [13] and in test [15]. Also, the outcome in [16] was inactive.

Take `O=C1CCC(=O)N1Cl`: the Potency entry in test [1], in [2], in test [3], in test [5] and in test [7] was “inactive” each time. In addition, the compound was called inactive in test [4], in test [6], in [8], in [9], in test [10] and in test [11]. The call in test [13], in test [14], in test [15] and in test [16] was inactive.

With `CC(N)CCCC(C)(C)O` (configuration not stated), the Potency result in test [1], in [2], in [3] and in test [7] was “inactive” in each case. Moreover, the compound was called inactive in test [4], in test [8], in [9], in test [10], in [12] and in [13]. Besides, the outcome in [14], in test [15] and in [16] was inactive.

On to `O=C(NCN1CCOCC1)c1cnccn1`, for which the Potency result in test [1], in test [2], in [3], in test [5] and in [7] was “inactive” each time. Also, the compound was classed as inactive in test [4], in test [6], in [9], in test [10], in [11] and in test [12]. In addition, the call in test [13], in test [14], in test [15] and in test [17] was inactive.

For the compound `CCCC(=O)Nc1ccc(OCC(O)CNC(C)C)c(C(C)=O)c1` (configuration not stated), the Potency entry in test [1], in test [2], in [3], in test [5] and in test [7] was “inactive” each time. Besides, the result in [20], in test [6], in [8], in test [9], in test [10] and in [11] was inactive. Moreover, the outcome in test [12], in test [13], in [15], in [16] and in [17] was inactive.

Turning to `CC(C)C1OCCN1CCOC(=O)NCCCCCCNC(=O)OCCN1CCOC1C(C)C` (configuration not stated), the Potency result in test [1], in test [2], in [3] and in test [5] was “inactive” in each case. Also, the outcome in test [4], in test [6], in test [9], in test [10], in test [11] and in test [12] was inactive. The outcome in test [13], in test [14] and in [17] was inactive.

As for `CC(=O)C(C)O` (configuration not stated), the Potency entry in test [1], in test [2], in test [3], in [5] and in [7] was “inactive” throughout. The result in test [4], in [6], in test [8], in test [9], in test [10] and in [11] was inactive. The outcome in test [12], in test [18], in test [13], in test [19], in test [14] and in test [15] was inactive. Further, the result in [16] and in test [17] was inactive.
